Only some compounds are listed: those with a hit (about 19% of all), similar ones and a draw of the others.
HT1080 IDH1KD tx: toxicity to HT-1080 IDH1 knockdown cells (counter line); Potency, µM (doses to about 46.1 µM), for the others: at the top dose activity, negative = toxicity, actives largely listed as cytotoxic; HT-1080 IDH1 knockdown viability, ATP luminescence, 48 h; 2% of 360,000 active;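 note: 0% = DMSO wells and -100% = cell-free medium wells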
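Luminescent ATP read-out (CellTiter-Glo, 10 min at room temperature) after 48 h compound exposure at 37 °C gave viability of IDH1-knockdown HT-1080 cells. Activity was normalised to DMSO and cell-free wells, then fitted as concentration-response curves.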
HT1080-NT tox: kills 2HG-producing HT-1080-NT fibrosarcoma cells | HT-1080-NT fibrosarcoma viability, CellTiter-Glo ATP luminescence, 48 h | Potency, µM (titrated, usually from 46.1 µM), for the others: at the highest dose activity, negative = less viability, actives largely listed as cytotoxic | 1.6% of 360,000 active | AID 686970;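 note: NT is the 2HG producing partner of a matched IDH1 knockdown line; 0% = DMSO-treated cells and -100% = media-only wells without cells; nearly all actives have a fitted effect of over 55% in size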
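Compounds were tested in concentration-response format on HT-1080-NT cells for 48 hours at 37 degrees C. Cell viability came from CellTiter-Glo luminescence; curves were classified by r2, response magnitude and activity.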
KB-3-1 cytotox: kills parental KB-3-1 adenocarcinoma cells. KB-3-1 viability, CellTiter-Glo ATP luminescence, 72 h. Potency, µM (top dose mostly 46.1 µM), hits mostly cytotoxic. 1.4% of 400,000 active. AID 1347075; note: nearly all actives have a fitted effect of over 60% in size
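Screening of KB-3-1 cells (DMEM, 10% FBS, phenol-red free) ran from lowest to highest compound concentration; after 72 h at 37 °C viability was read luminescently and curves fitted.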
KB-V1 MDR tox: kills drug-selected multidrug resistant KB-V1 cells. KB-V1 MDR cells viability, CellTiter-Glo, 72 h. Potency, µM (top dose mostly 46.1 µM), usual class: cytotoxic. 3.4% of 400,000 active. AID 1347076; note: nearly all actives have a fitted effect of over 60% in size
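qHTS viability screen in drug-selected KB-V1 MDR cells: 72 h compound treatment at 37 degrees C, ATP luminescence end point.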
TDP1 cell noCPT: qHTS for Inhibitors of human tyrosyl-DNA phosphodiesterase 1 (TDP1): qHTS in cells in absence of CPT; DT40 Tdp1-/- hTDP1 cells, no CPT, ATP luminescence, 48 h; Potency, µM (doses to about 46.2 µM), for the others: at the highest dose activity change, negative = growth inhibition, usual class: inhibitors; 15% of 420,000 active; AID 686978, 2013; note: nearly all actives have a fitted effect of over 55% in size
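No-CPT arm: Tdp1-/-;hTDP1 DT40 cells (400/well) plus compounds, incubated ≥48 hr at 37 °C. Readout CellTiter-Glo luminescence.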
TDP1 cell CPT: growth inhibition of DT40 Tdp1-/-;hTDP1 cells with camptothecin (screen for TDP1 inhibitors) | chicken DT40 Tdp1-/-;hTDP1 cells + 20 nM CPT, ATP luminescence, 48 h | 12% of 420,000 active | Potency, µM (series often up to 46.2 µM), for inactives: top-dose activity change, negative = growth inhibition, most hits filed as inhibitors | AID 686979; note: nearly all actives have a fitted effect of over 55% in size
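Cell growth measured by CellTiter-Glo luminescence after a minimum 48 h, 37 C compound exposure with 20 nM CPT in Tdp1-knockout DT40 cells stably expressing hTDP1, seeded 400/well; qHTS titration format.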
An asterisk follows results filed as active; i = inactive; ? = inconclusive; / = not tested or not shown; ! = not active in a repeat. Calls come from the whole dose curve; as a rule, active = well fitted curve in the direction sought with a large enough effect; inconclusive = small, poorly fitted or top-dose-only effect, or another doubt; inactive = no such curve, though single readings can be large; an effect the other way counts as inactive or inconclusive. Unless noted, % is set by controls: 0 for no effect and ±100 for the full control effect; potency is the fitted concentration of half-maximal effect.

SMILES | HT1080 IDH1KD tx | HT1080-NT tox | KB-3-1 cytotox | KB-V1 MDR tox | TDP1 cell noCPT | TDP1 cell CPT
COc1cc(N/C(N)=N/c2nc(C)cc(C)n2)cc(OC)c1 | ? | ? | ? | ? | 20.6µM* | 16.4µM*
Cc1ccccc1-c1nn(-c2ccc(F)cc2F)cc1CNC1CC1 | -1.7% | 1.9% | i | i | ? | 2.1%
NCCSc1c(-c2ccc(Cl)cc2)[nH]c2ccccc12 | -0.5% | 1.8% | i | i | ? | ?
O=C(NNC(=O)C12CC3CC(CC(O)(C3)C1)C2)c1csc(N2CCOCC2)n1 | -6.5% | -4.2% | i | i | -7.6% | 1.3%
CCN(CC)c1nc2c(c(=O)n(C)c(=O)n2C)n1CC(=O)c1ccccc1 | 5.5% | -5.4% | i | i | 23.1µM* | ?
COc1ccc([C@H]2C[C@H](n3cc(C4CC4)nn3)[C@@H](O)CN2CC2CCCCC2)cc1 | ? | ? | ? | ? | 16.4µM* | ?
Cc1cc(C(F)(F)F)n2[nH]c(=O)c(N=Nc3ccccc3)c2n1 | -8.1% | -0.4% | i | i | -4.2% | 0.8%
CCc1cccc(C)c1NC(=O)Cn1ccn(-c2ccc(F)cc2)c(=O)c1=O | / | / | / | / | 6.8% | 9.9%
CCc1nnc(SCc2nc(-c3ccc(OC)cc3)oc2C)c2cc3sccc3n12 | / | / | / | / | -14.1% | -22.5%
Cc1cccc(N2CCN(C(=O)CCn3c(=O)[nH]c4ccsc4c3=O)CC2C)c1 (configuration not stated) | -28.8% | -14.9% | i | i | 10.3µM* | ?
COc1ccccc1NS(=O)(=O)c1ccc(NN=C2CCCCC2)c([N+](=O)[O-])c1 | -2.7% | -10.8% | i | 16.4µM* | 25.9µM* | 18.4µM*
CC(=O)N1c2ccc(S(=O)(=O)N3CCC(C(=O)N4CCCC(C)C4)CC3)cc2CC1C (configuration not stated) | -12.5% | ? | i | i | ? | 20.6µM*
COc1ccccc1C(=O)NCCn1cc(SCC(=O)Nc2cc(C)on2)c2ccccc21 | -5.8% | 7.3% | i | 8.2µM* | ? | -27.2%
O=C(NNC(=O)c1ccccc1O)c1ccc(S(=O)(=O)Nc2ccccc2)cc1 | -18.6% | -13.9% | ? | ? | 16.4µM* | ?
CC(=O)c1c(-c2ccccc2)[nH]c2ccccc12 | ? | ? | ? | 7.31µM* | 13µM* | 13µM*
O=C(CN1C(=O)C2(SCC(=O)N2c2ccccc2)c2ccccc21)NCCc1ccccc1 (configuration not stated) | / | / | i | ? | / | /
COc1ccc(NS(=O)(=O)c2cc(NC(=O)c3cccc(OCc4c(C)noc4C)c3)ccc2OC)cc1 | -11.4% | -0.3% | i | i | 23.1µM* | ?
Cc1cc(F)ccc1S(=O)(=O)N1CCCCC1CCNC(=O)C(=O)NCCN1CCOCC1 (configuration not stated) | -1.0% | 6.1% | i | 16.4µM* | ? | ?
CCc1nnc(NC(=O)c2cccc(S(=O)(=O)N3CCN(C(C)=O)CC3)c2)s1 | 2.0% | 0.2% | i | ? | 0.6% | 0.5%
CSCCC(NC(=O)c1ccccc1Br)C(=O)NNC(=O)c1cc(C)oc1C (configuration not stated) | 0.9% | -0.8% | i | i | -4.2% | -17.5%
CC(C)N1CCC1(C)C(=O)Nc1ccc2cn[nH]c2c1 (configuration not stated) | 0.6% | 16.0% | i | i | -16.0% | ?
COc1ccc(S(=O)(=O)NCC(c2ccco2)N2CCOCC2)cc1C (configuration not stated) | / | / | / | / | -9.9% | -15.3%
O=[N+]([O-])c1ccc(C[n+]2cc(-c3ccccc3)n3c2CCCCC3)cc1 | 5.7% | 2.8% | i | i | 11.6µM* | ?

High-throughput results (PubChem BioAssay)
